Values joined by “and” are separate entries in the source; they are usually repeats but may differ in a detail not shown here. Equal entries are not always repeated. Results filed as inconclusive are left out. Active and inactive are the calls of the source. Unless noted, calls come from the whole dose curve; as a rule, active = well fitted curve in the direction sought with a large enough effect; inconclusive = small, poorly fitted or top-dose-only effect, or another doubt; inactive = no such curve, though single readings can be large; an effect the other way counts as inactive or inconclusive.
How the values were obtained:
[1] = Cell Viability - BJ (AID 421; calls by dose curve;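 note: potency is the fitted concentration of half-maximal effect; cells exposed to compound for 40 hours at 37 °C before readout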); details: BJ fibroblast viability, qHTS
Method in brief: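 Luminescent ATP signal (CellTiter-Glo, 20 min at room temperature) served as the read-out of viable BJ cells after 40 hours of compound treatment. Responses were scaled between DMSO and 100 uM tamoxifen, and AC50 values were obtained by Hill modeling.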

[2] = Cell Viability - Jurkat (AID 426;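 active = dose-dependent loss of cell ATP signal giving a full or clear fitted curve, ranked by lower potency value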; note: potency is the fitted concentration of half-maximal effect); details: qHTS
Method in brief: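 Jurkat (clone E6-1, human T-cell leukemia) cells, 5000/well in complete medium, were exposed to compound for 40 hr at 37 °C. Viability was read as intracellular ATP by CellTiter-Glo luminescence; AC50 came from Hill fits of concentration-response data.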

[3] = Cell Viability - Hek293 (AID 427;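 active = compounds whose dose-response curve shows a full or clear partial loss of cell viability, called from curve shape rather than a numeric limit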;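 note: potency is the fitted concentration of half-maximal effect; cells exposed to compound for 40 hours at 37 °C before reading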); details: qHTS
Method in brief: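 Luminescent ATP read-out (CellTiter-Glo, 20 min RT) after 40 hr compound exposure at 37 °C in complete medium. Signal normalized to DMSO (basal) and 100 uM tamoxifen (100% inhibition); concentration-response fitted with the standard Hill equation to give AC50.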

[4] = Cell Viability - MRC5 (AID 434; calls by dose curve;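 note: potency is the fitted concentration of half-maximal effect; potency reflects cytotoxicity seen as loss of intracellular ATP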); details: MRC5 lung fibroblast viability, qHTS
Method in brief: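 qHTS cytotoxicity in human lung fibroblast MRC5 cells; 40 hr treatment, 37 °C; cellular ATP by luciferase luminescence; DMSO = 0%, 100 uM tamoxifen = 100% inhibition; Hill-fit AC50.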

[5] = Cell Viability - Mesenchymal (AID 546); details: mesenchymal cells viability, qHTS; series mostly up to 91.7 µM;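 note: cells exposed to compound for 40 hours before reading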
Method in brief: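 AC50 values reflect the drop in intracellular ATP in a human kidney mesenchymal line derived from normal glomeruli. Treatment lasts 40 hr at 37 °C in complete medium, and the signal comes from CellTiter-Glo luminescence.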

[6] = Cellular Toxicity (caspase-3) SHSY5Y (AID 657); details: SH-SY5Y caspase-3 activation, DMSO zero, 10 µM staurosporine = 100%; series mostly up to 91.7 µM
Method in brief: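 SH-SY5Y human neuroblastoma cells, 1500/well, exposed to compound for 16 hours at 37 °C in complete medium. Caspase-3/7 activity read by Caspase-Glo luminescence after 1 hr at room temperature, normalized to DMSO and 10 uM staurosporine; AC50 from Hill fit.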

[7] = Cellular Toxicity (caspase-3) MRC-5 (AID 659); details: MRC-5 cells, luminescence, normalized: DMSO 0%, 10 µM staurosporine 100%; series mostly up to 91.7 µM
Method in brief: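 Concentration-dependent caspase 3/7 activation is measured in human normal lung fibroblasts (MRC-5) following 16-hour treatment. AC50 values come from standard Hill-equation modeling of luminescence normalized to DMSO and 10 uM staurosporine.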

[8] = Cellular Toxicity (caspase-3) Mesangial (AID 660); details: mesangial cells, normalized: DMSO 0%, 100 µM tamoxifen 100%; series mostly up to 91.7 µM;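 note: cells exposed to compound for 16 h before the caspase read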
Method in brief: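 Human renal glomerular mesangial cells (1000/well) were treated with compounds for 16 h at 37 °C in complete medium, then caspase 3/7 activity was read by Caspase-Glo luminescence. Data were normalized to DMSO and 100 uM tamoxifen; AC50 from Hill fits.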

[9] = Cellular Toxicity (caspase-3) SK-N-SH (AID 661); details: SK-N-SH caspase-3 activation, qHTS; series mostly up to 91.7 µM
Method in brief: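 SK-N-SH human neuroblastoma cells (1500/well) were treated with compounds for 16 hr at 37 °C in complete medium; caspase 3/7 activity was read by Caspase-Glo luminescence. AC50 came from Hill fits of data normalized to DMSO and 10 uM staurosporine.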

[10] = Cellular Toxicity (caspase-3) Hek293 (AID 664); details: HEK293 caspase-3 activation, DMSO = 0%, 100 µM tamoxifen = 100%; at 92.2 µM (top of the series);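 note: cells exposed to compound for 16 h at 37 °C before readout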
Method in brief: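 HEK293 cells were exposed to compounds in complete medium for 16 hr at 37 °C, then caspase-3/7 activity was read by Caspase-Glo 3/7 luminescence after 20 min at room temperature. Data normalized to DMSO and 100 uM tamoxifen; AC50 from Hill fits.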

[11] = Cellular Toxicity (caspase-3) N2a (AID 665); details: N2a cells, luminescence, normalized: DMSO 0%, 10 µM staurosporine 100%; series mostly up to 92.2 µM;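 note: compound exposure lasted 16 h at 37 °C before readout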
Method in brief: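 Mouse N2a neuroblastoma cells (1500/well) were treated with compounds for 16 h at 37 °C, then caspase-3/7 activity was read by Caspase-Glo luminescence after 1 h at room temperature. Data were normalized to DMSO and 10 uM staurosporine; AC50 from Hill fits.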

[12] = Cell Viability - LYMP1-002 - Assay at 16 hr (AID 948); details: LYMP1-002 lymphoblastoid cell viability; series mostly up to 92.2 µM;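 note: 0% = DMSO alone and full effect = 92 µM tetraoctylammonium bromide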
Method in brief: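 LYMP1-002 human lymphoblastoid cells, 2500/well, were treated with compounds for 16 hr at 37 C in complete medium. Viability was read as intracellular ATP by CellTiter-Glo luminescence, and AC50 was derived from a Hill fit to concentration-response data.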

[13] = MultiTox-Fluor Cytotoxicity Assay - LYMP1-003 - Dead Cells (AID 961); details: LYMP1-003 lymphoblastoid cells, dead-cell protease fluorescence; series mostly up to 92.2 µM;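 note: 0% = DMSO and 100% = tetraoctylammonium bromide; nearly all actives have a fitted effect of over 70% in size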
Method in brief: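 Human lymphoblastoid LYMP1-003 cells (2500/well) were treated with compounds for 16 hr at 37 C in complete medium. Dead-cell protease release was read by bis-AAF-R110 fluorescence (Ex/Em 485/520). AC50 came from Hill fits, normalized to DMSO and 15 uM tetraoctylammonium bromide.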

[14] = MultiTox-Fluor Cytotoxicity Assay - LYMP1-003 - Live Cells (AID 962); details: LYMP1-003 lymphoblastoid cells, MultiTox-Fluor live-cell protease fluorescence; series mostly up to 92.2 µM;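 note: 0% = DMSO only and full loss = 92 µM tetraoctylammonium bromide; cytotoxic hits lower the live-cell protease signal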
Method in brief: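 LYMP1-003 human lymphoblastoid cells (2500/well) in complete medium were preincubated 5 hr at 37 C, then exposed to compounds for 16 hr at 37 C. Live-cell protease cleavage of GF-AFC read by fluorescence (Ex/Em 405/510); AC50 from Hill fits.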

[15] = Cell Viability - LYMP1-003 - Assay at 24 hr (AID 963); details: LYMP1-003 lymphoblastoid cell viability; series mostly up to 92.2 µM;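 note: plate controls were DMSO only for no effect and tetraoctylammonium bromide positive control for full effect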
Method in brief: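 Human lymphoblastoid LYMP1-003 cells (2500/well) were rested 5 hr at 37 C, then exposed to compounds in complete medium for 24 hr at 37 C. Cellular ATP was quantified by CellTiter-Glo luminescence, and AC50 values came from Hill fits of concentration-response data.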

[16] = Cell Viability - LYMP2-008 (AID 980); details: LYMP2-008 lymphoblastoid cell viability, qHTS; series mostly up to 92.2 µM; note: % is set by controls: 0 for no effect and ±100 for the full control effect; nearly all actives have a fitted effect of over 60% in size
Method in brief: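 Human lymphoblastoid cells (2500/well) were plated, held 5 hr at 37 C, then exposed to compounds for 24 hr at 37 C in complete medium. Intracellular ATP was read by CellTiter-Glo luminescence; AC50 from Hill-fitted concentration-response.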

[17] = qHTS Assay for Identification of Small Molecule Inducers of Hypoxia Response (AID 2120; active = well fitted curve in the direction sought with a large enough effect in the signal ratio, with a control signal flat, not every such curve was filed as active; the % refers to the signal ratio; note: 0% is about no effect); details: hypoxia response reporter cells, beta-lactamase ratio readout; series mostly up to 104 µM
Method in brief: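 HRE-beta-lactamase reporter in CellSensor HRE-bla ME-180 cells, 2500 cells/well in Opti-MEM with 0.5% dialyzed FBS; compounds tested as titration series, 17 h at 37 degrees C. CCF4 substrate 2.5 h at room temperature; AC50 from 460/530 nm ratio.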

[18] = target: Peroxisome proliferator-activated receptor alpha (Homo sapiens) (UniProt Q07869); experiment: qHTS assay for small molecule agonists of the peroxisome proliferator-activated receptor alpha (PPARalpha) signaling pathway (AID 651778); details: PathHunter PPARalpha complementation, chemiluminescence, 6 h; hits give high values; note: % of control where 0% means no effect
Method in brief: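 Chemiluminescence from complemented enzyme reported PPARalpha activation in cells after 6 hr of compound treatment at 37 C. The detection reagent was incubated for 60 min at room temperature, and compounds were scored as agonists.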

[19] = qHTS assay for small molecule agonists of the antioxidant response element (ARE) signaling pathway measured by Nrf2-dependant transcriptional activity - cell viability counter screen (AID 720653; active = well fitted curve in the direction sought with a large enough effect in the repeat runs; an effect the other way counts as inactive or inconclusive; note: % is set by controls: 0 for no effect and ±100 for the full control effect); details: ARE-bla HepG2 viability, CellTiter-Glo ATP luminescence, 16 h; hits give low values
Method in brief: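 Cytotoxicity counter screen: intracellular ATP quantified by CellTiter-Glo luminescence in the same ARE-bla HepG2 plates, after 16 h compound exposure and a 2 h beta-lactamase substrate step.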

[20] = qHTS assay for cell viability of the p53RE-bla HCT-116 cell line (AID 743292); details: p53RE-bla HCT-116 viability, ATP luminescence, 16 h; series mostly up to 95 µM; note: % is set by controls: 0 for no effect and ±100 for the full control effect; nearly all actives have a fitted effect of over 55% in size
Method in brief: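 ATP-based luminescent viability (CellTiter-Glo, 30 min RT) after 16 h compound treatment at 37 C of p53RE-bla HCT-116 cells, seeded at 4,000 cells/well and rested 5 h before dosing.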

Sequence of Peroxisome proliferator-activated receptor alpha (Homo sapiens) (Q07869 whole entry, looked up): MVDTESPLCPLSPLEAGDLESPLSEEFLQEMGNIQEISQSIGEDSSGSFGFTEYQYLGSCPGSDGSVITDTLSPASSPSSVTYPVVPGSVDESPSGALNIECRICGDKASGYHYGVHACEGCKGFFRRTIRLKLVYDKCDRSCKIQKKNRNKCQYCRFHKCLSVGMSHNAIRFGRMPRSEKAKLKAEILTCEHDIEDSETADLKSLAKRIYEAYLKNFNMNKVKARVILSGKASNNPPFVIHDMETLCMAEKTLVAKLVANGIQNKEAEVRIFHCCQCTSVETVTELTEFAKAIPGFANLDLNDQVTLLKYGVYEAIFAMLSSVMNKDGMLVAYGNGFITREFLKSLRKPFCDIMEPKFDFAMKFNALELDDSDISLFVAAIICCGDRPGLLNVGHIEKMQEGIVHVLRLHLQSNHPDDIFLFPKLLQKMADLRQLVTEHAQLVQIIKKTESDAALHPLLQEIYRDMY

CSSC
inactive: Potency [1] > 92 µM | Potency [2] > 92 µM | Potency [3] > 92 µM | Potency [4] > 92 µM | Potency [5] | outcome [6] | outcome [7] | outcome [8] | Potency [9] | caspase-3 activation [10] -3.42% | outcome [11] | outcome [12] | Potency [13] | outcome [14] | outcome [15] | Potency [16] | Potency [17] | max response [18] -6.95% | max response [19] 1.42% | Potency [20]

Nc1cccc(Cl)c1
inactive: Potency [1] > 92 µM | Potency [2] > 92 µM | Potency [3] > 92 µM | Potency [4] > 92 µM | Potency [5] | outcome [6] | outcome [7] | outcome [8] | Potency [9] | caspase-3 activation [10] 5.51% | outcome [11] | outcome [12] | Potency [13] | outcome [14] | outcome [15] | Potency [16] | Potency [17] | max response [18] 0.632% | max response [19] 2.22% | Potency [20]

O=C(O)C(Cl)Br (stereo not given)
inactive: Potency [1] > 92 µM | Potency [2] > 92 µM | Potency [3] > 92 µM | Potency [4] > 92 µM | Potency [5] | outcome [6] | outcome [7] | outcome [8] | Potency [9] | caspase-3 activation [10] 0.0973% | outcome [11] | outcome [12] | Potency [13] | outcome [14] | outcome [15] | Potency [16] | Potency [17] | max response [18] -0.46% | max response [19] 3.95% | Potency [20]

CC12CC1(C)C(=O)N(c1cc(Cl)cc(Cl)c1)C2=O (stereo not given)
inactive: Potency [1] > 92 µM | Potency [2] > 92 µM | Potency [3] > 92 µM | Potency [4] > 92 µM | Potency [5] | outcome [6] | outcome [7] | outcome [8] | Potency [9] | caspase-3 activation [10] 1.47% | outcome [11] | outcome [12] | Potency [13] | outcome [14] | outcome [15] | Potency [16] | Potency [17] | max response [18] -1.35% and -2.97% | max response [19] -1.37% and -4.13% | Potency [20]

ClCc1ccccc1
inactive: Potency [1] > 92 µM | Potency [2] > 92 µM | Potency [3] > 92 µM | Potency [4] > 92 µM | Potency [5] | outcome [6] | outcome [7] | outcome [8] | Potency [9] | caspase-3 activation [10] 1.06% | outcome [11] | outcome [12] | Potency [13] | outcome [14] | outcome [15] | Potency [16] | Potency [17] | max response [18] 3.28% | max response [19] 16.1% | Potency [20]

O=Cc1ccc2c(c1)OCO2
inactive: Potency [1] > 92 µM | Potency [2] > 92 µM | Potency [3] > 92 µM | Potency [4] > 92 µM | Potency [5] | outcome [6] | outcome [7] | outcome [8] | Potency [9] | caspase-3 activation [10] 0.153% | outcome [11] | outcome [12] | Potency [13] | outcome [14] | outcome [15] | Potency [16] | Potency [17] | max response [18] -6.34% | max response [19] 2.8% | Potency [20]

From PubChem BioAssay (NCATS)
